# Experimental data published in PubChem BioAssay.
# Several values for one entry are separate records, joined by “and”; a condition that tells them apart may be missing. Equal entries are not always repeated. Activity calls are given as the source filed them. Unless noted, the rule behind the calls is not given here.
# Columns and labels:
# [1] = system: XIP peptide (Xip251-270) binding; assay: XIP fragment 251-270 binding compounds – biochemical, small-molecule microarray, fluorescence 635/667 nm, 0.1 µg/mL protein, primary screen (AID 1182); settings: fluorescent protein binding, 635 nm; higher = more signal, called active from +8 up or from −8 down unless noted
# [2] = system: XIP peptide (Xip251-270); assay: compounds binding XIP fragment 251-270 – biochemical, small-molecule microarray, fluorescence 635/667 nm, 0.5 µg/mL protein, primary screen (AID 1183); settings: fluorescence 635 nm, higher = more signal
# [3] = blood-stage malaria parasite viability loss – strain 3D7, DAPI fluorescence, 100 nL, primary screen (AID 1184);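 note: parasites grown inside human red blood cells in medium with human serum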; settings: P. falciparum 3D7 growth, 3 d, higher = more signal
# [4] = biological target: Homeobox protein Hox-A13 (Mus musculus) (UniProt Q62424); assay: disruptors of Hoxa13 oligonucleotide interaction – biochemical, fluorescence polarization, labeled oligonucleotide, primary screen (AID 1185); settings: Hoxa13:DNA binding, 15 min; higher = more signal, called active from +8 up or from −8 down unless noted
# [5] = blockers of DNA damage checkpoint Chk1 activation – imaging, HeLa, hydroxyurea, phospho-Chk1 antibody, percent positive cells, primary screen (AID 1186); settings: hydroxyurea-induced phospho-Chk1 immunofluorescence imaging, higher = more signal
# [6] = blockers of DNA damage checkpoint Chk1 activation – imaging, HeLa, hydroxyurea, phospho-Chk1 nuclear intensity, primary screen (AID 1187); settings: hydroxyurea-induced phospho-Chk1 immunofluorescence imaging, higher = more signal
# Chain of Homeobox protein Hox-A13 (Mus musculus) (Q62424 whole entry, looked up): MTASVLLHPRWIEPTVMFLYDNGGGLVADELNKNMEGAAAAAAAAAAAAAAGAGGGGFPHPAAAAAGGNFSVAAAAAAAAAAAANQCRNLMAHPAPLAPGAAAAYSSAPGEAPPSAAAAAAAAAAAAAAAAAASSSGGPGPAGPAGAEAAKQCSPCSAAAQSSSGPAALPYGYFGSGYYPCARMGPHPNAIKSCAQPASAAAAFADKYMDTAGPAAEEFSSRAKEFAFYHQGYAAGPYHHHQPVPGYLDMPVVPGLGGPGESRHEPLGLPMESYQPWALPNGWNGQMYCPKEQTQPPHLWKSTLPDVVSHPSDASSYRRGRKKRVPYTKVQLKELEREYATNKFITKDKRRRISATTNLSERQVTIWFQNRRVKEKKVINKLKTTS
Structure (SMILES),composite z-score [1],composite z-score [2],z-score [3],z-score [4],z-score [5],z-score [6]
COC(=O)[C@H]1[C@@H](O)[C@@]2(O)c3c(OC)cc(OC)cc3O[C@@]2(c2ccc(OC)cc2)[C@@H]1c1ccccc1,-0.119 (inactive),0.914,-1.26,-0.0317 (inactive),–,–
COC(=O)NCC=Cc1nc(CCC=CC(=O)O[C@H]2CC3CC(=O)O[C@@H](C=CCC(C)C)C[C@@H]4CC[C@H](C)[C@@H](C[C@@H](OC)C[C@H](C2)O3)O4)co1,0.0433 (inactive),-1,-1.65,-2.54 (inactive),–,–
C[C@@H]1OC=C2[C@@H](O)[C@H]3O[C@H]3C(=O)[C@]23[C@H]1[C@H]1C2=C([C@@H](O)[C@H]4O[C@H]4C2=O)[C@@H]3O[C@@H]1C,-0.496 (inactive),-0.465,0.487,-0.299 (inactive),–,–
CC1N(P(=O)(c2ccccc2)c2ccccc2)CC(O)(c2ccccc2)CC12CC2 (centres undefined),0.51 (inactive) and -0.0366 (inactive),0.547 and 0.382,0.2 and -0.527,-3.23 (inactive) and -3.55 (inactive),0.694 (inactive) and 0.475 (inactive),0.608 (inactive) and 0.341 (inactive)
OCc1ccc(C2=CC(c3cccs3)N(Cc3cccc(OC(F)(F)F)c3)CC2)cc1 (centres undefined),0.209 (inactive),-0.0913,-3.09,-1.91 (inactive),-0.308 (inactive),-0.44 (inactive)
CCc1cc2c(nc1CC)CCN(CCC(C)=NOC)C2,0.341 (inactive),-0.0832,-1.21,-3.29 (inactive),–,–
C=C(CC1(CNP(=O)(c2ccccc2)c2ccccc2)CC1)c1ccccc1,1.26 (inactive),0.651,-0.176,-2.28 (inactive),-0.462 (inactive),-0.427 (inactive)
